# Reference: PubChem BioAssay (NCATS)
# Inconclusive results are not listed. A call without a number means that no potency is given here. A number with no mark means an inactive call. Calls of active or inactive are those of the source. Unless noted, calls come from the whole dose curve; as a rule, active = well fitted curve in the direction sought with a large enough effect; inconclusive = small, poorly fitted or top-dose-only effect, or another doubt; inactive = no such curve, though single readings can be large; an effect the other way counts as inactive or inconclusive.
# What was measured:
# [1] = target: ATP-dependent 6-phosphofructokinase (Trypanosoma brucei brucei) (UniProt O15648); experiment: qHTS Assay to Find Inhibitors of T. brucei phosphofructokinase: hit validation (AID 492961);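 note: luminescence reports ADP formed as PFK phosphorylates fructose-6-phosphate with ATP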
# How it was run: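 Inhibition of parasite PFK is measured as reduced ADP formation, quantified via luciferase after ATP depletion. Assay used 0.1 mM ATP, 0.5 mM F6P, 1.25 nM enzyme, 45 min incubation.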
# [2] = target: Luciferin 4-monooxygenase (Photinus pyralis) (UniProt P08659); experiment: Biochemical firefly luciferase enzyme assay for NPC (AID 624030); note: nearly all actives have a fitted effect of over 70% in size; note: potency is the fitted concentration of half-maximal effect
# How it was run: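 Purified P. pyralis luciferase at 10 nM in 50 mM Tris Acetate (final), luminescence read within 5 minutes of enzyme addition to compounds. Activity normalised to PTC124 versus DMSO; concentration-response curves classed by r2, magnitude and activity.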
# [3] = S16 Schwann cell PMP22 intronic element beta-lactamase assay (AID 624044; calls by dose curve; note: nearly all actives have a fitted effect of over 15% in size; note: potency is the fitted concentration of half-maximal effect); details: S16 rat Schwann cells, PMP22 element beta-lactamase FRET, 24 h; ratio activity, negative = inhibition: at 38.3 µM (top of the series)
# How it was run: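 Rat S16 Schwann cells with beta-Lac driven by a PMP22 intronic element, compound-treated 24 h at 37 °C. LiveBLAzer FRET B/G read: 460 nm normalized to potassium clavulanate vs DMSO; 535 nm FRET as viability; concentration-effect curves classified.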
# [4] = qHTS profiling for inhibitors of Plasmodium falciparum proliferation (AID 504749); note: potency is the fitted concentration of half-maximal effect; for all read-outs here: nearly all actives have a fitted effect of over 60% in size; details: P. falciparum in erythrocytes, SYBR Green DNA, 72 h; for activity, negative = inhibition: at 28.7 µM (top of the series)
# How it was run: (§1)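 P. falciparum-infected erythrocytes (0.3% parasitemia, 2.5% hematocrit) incubated with compound 72 h at 37 C, 5% CO2. Parasite DNA detected by SYBR Green after lysis, overnight at room temperature; normalised to 0.29 uM artemisinin and DMSO.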
# AA1029 = experiment: as above; details: P. falciparum in erythrocytes, SYBR Green DNA, 72 h; series mostly up to 28.7 µM
# How it was run: as §1
# CP185 = experiment: as above; details: P. falciparum in erythrocytes, SYBR Green DNA, 72 h; series mostly up to 28.7 µM
# How it was run: as §1
# CP192 = experiment: as above; details: P. falciparum in erythrocytes, SYBR Green DNA, 72 h; series mostly up to 28.7 µM
# How it was run: as §1
# CP211 = experiment: as above; details: P. falciparum in erythrocytes, SYBR Green DNA, 72 h; series mostly up to 28.7 µM
# How it was run: as §1
# CP238 = experiment: as above; details: P. falciparum in erythrocytes, SYBR Green DNA, 72 h; series mostly up to 28.7 µM
# How it was run: as §1
# CP262 = experiment: as above; details: P. falciparum in erythrocytes, SYBR Green DNA, 72 h; series mostly up to 28.7 µM
# How it was run: as §1
# CP269 = experiment: as above; details: P. falciparum in erythrocytes, SYBR Green DNA, 72 h; series mostly up to 28.7 µM
# How it was run: as §1
# CP286 = experiment: as above; details: P. falciparum in erythrocytes, SYBR Green DNA, 72 h; series mostly up to 28.7 µM
# How it was run: as §1
# CP315 = experiment: as above; details: P. falciparum in erythrocytes, SYBR Green DNA, 72 h; series mostly up to 28.7 µM
# How it was run: as §1
# CP329 = experiment: as above; details: P. falciparum in erythrocytes, SYBR Green DNA, 72 h; series mostly up to 28.7 µM
# How it was run: as §1
# Dd2 = experiment: as above; details: P. falciparum in erythrocytes, SYBR Green DNA, 72 h; series mostly up to 28.7 µM
# How it was run: as §1
# ECU = experiment: as above; details: P. falciparum in erythrocytes, SYBR Green DNA, 72 h; series mostly up to 28.7 µM
# How it was run: as §1
# FAB9 = experiment: as above; details: P. falciparum in erythrocytes, SYBR Green DNA, 72 h; series mostly up to 28.7 µM
# How it was run: as §1
# JCK = experiment: as above; details: P. falciparum in erythrocytes, SYBR Green DNA, 72 h; series mostly up to 28.7 µM
# How it was run: as §1
# N140 = experiment: as above; details: P. falciparum in erythrocytes, SYBR Green DNA, 72 h; series mostly up to 28.7 µM
# How it was run: as §1
# PC49 = experiment: as above; details: P. falciparum in erythrocytes, SYBR Green DNA, 72 h; series mostly up to 28.7 µM
# How it was run: as §1
# Luciferin 4-monooxygenase (Photinus pyralis), sequence (P08659 whole entry, looked up): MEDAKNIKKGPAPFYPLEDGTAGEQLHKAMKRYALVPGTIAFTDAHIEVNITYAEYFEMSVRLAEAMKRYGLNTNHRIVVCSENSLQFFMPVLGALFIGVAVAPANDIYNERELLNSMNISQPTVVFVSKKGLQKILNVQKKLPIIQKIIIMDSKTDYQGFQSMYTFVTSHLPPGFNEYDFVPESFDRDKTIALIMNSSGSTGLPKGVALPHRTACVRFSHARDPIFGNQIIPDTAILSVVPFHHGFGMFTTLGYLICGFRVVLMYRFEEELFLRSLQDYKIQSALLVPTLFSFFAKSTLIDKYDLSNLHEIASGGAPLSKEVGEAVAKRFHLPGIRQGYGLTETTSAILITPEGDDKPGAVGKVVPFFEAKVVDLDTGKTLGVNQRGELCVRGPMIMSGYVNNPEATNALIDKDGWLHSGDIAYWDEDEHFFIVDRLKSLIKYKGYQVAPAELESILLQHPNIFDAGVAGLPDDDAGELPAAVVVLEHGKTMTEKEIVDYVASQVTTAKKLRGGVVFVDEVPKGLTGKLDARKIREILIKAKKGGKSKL
# ATP-dependent 6-phosphofructokinase (Trypanosoma brucei brucei), sequence (O15648 whole entry, looked up): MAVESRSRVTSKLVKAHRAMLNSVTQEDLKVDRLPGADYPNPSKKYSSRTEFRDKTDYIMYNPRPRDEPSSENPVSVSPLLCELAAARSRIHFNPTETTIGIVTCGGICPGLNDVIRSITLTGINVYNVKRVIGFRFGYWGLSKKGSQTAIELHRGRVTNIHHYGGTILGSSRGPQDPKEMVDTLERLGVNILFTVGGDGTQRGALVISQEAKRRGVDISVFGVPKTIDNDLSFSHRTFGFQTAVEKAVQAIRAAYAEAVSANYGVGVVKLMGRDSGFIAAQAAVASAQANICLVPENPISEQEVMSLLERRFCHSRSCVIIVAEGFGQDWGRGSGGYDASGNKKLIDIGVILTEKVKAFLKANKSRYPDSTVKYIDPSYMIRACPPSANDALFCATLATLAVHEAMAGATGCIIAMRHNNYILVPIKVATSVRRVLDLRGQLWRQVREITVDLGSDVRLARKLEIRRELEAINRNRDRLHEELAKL
structure (smiles),measurement,setting,value
CC1(C(=O)O)CCC2(C)CCC3(C)C(=CC(=O)C4C5(C)CCC(O)C(C)(C)C5CCC43C)C2C1 (stereo not drawn),Potency,[1],inactive
same,Potency,[2],inactive
same,Potency,[3],inactive
same,"activity, negative = inhibition",[4]; parasite line A,8.05%
same,"activity, negative = inhibition",[4]; parasite line B,1.81%
same,Potency,AA1029,inactive
same,Potency,CP185,inactive
same,Potency,CP192,inactive
same,Potency,CP211,inactive
same,Potency,CP238,inactive
same,Potency,CP262,inactive
same,Potency,CP269,inactive
same,Potency,CP286,inactive
same,Potency,CP315,inactive
same,Potency,CP329,inactive
same,Potency,Dd2,inactive
same,Potency,ECU,inactive
same,Potency,FAB9,inactive
same,Potency,JCK,inactive
same,Potency,N140,inactive
same,Potency,PC49,inactive
CCN(CC)CC(=O)Nc1c(C)cc(C)cc1C,Potency,[1],inactive
same,Potency,[2],inactive
same,Potency,[3],inactive
same,"activity, negative = inhibition",[4]; parasite line A,2.56%
same,"activity, negative = inhibition",[4]; parasite line B,6.57%
same,Potency,AA1029,inactive
same,Potency,CP185,inactive
same,Potency,CP192,inactive
same,Potency,CP211,inactive
same,Potency,CP238,inactive
same,Potency,CP262,inactive
same,Potency,CP269,inactive
same,Potency,CP286,inactive
same,Potency,CP315,inactive
same,Potency,CP329,inactive
same,Potency,Dd2,inactive
same,Potency,ECU,inactive
same,Potency,FAB9,inactive
same,Potency,JCK,inactive
same,Potency,N140,inactive
same,Potency,PC49,inactive
Cc1ccc(/C=C2/C(=O)C3(C)CCC2C3(C)C)cc1 (stereo not drawn),Potency,[1],inactive
same,Potency,[2],inactive
same,"activity, negative = inhibition",[4]; parasite line A,14.8%
same,"activity, negative = inhibition",[4]; parasite line B,12%
same,Potency,AA1029,inactive
same,Potency,CP185,inactive
same,Potency,CP192,inactive
same,Potency,CP211,inactive
same,Potency,CP238,inactive
same,Potency,CP262,inactive
same,Potency,CP269,inactive
same,Potency,CP286,inactive
same,Potency,CP315,inactive
same,Potency,CP329,inactive
same,Potency,Dd2,inactive
same,Potency,ECU,inactive
same,Potency,FAB9,inactive
same,Potency,JCK,inactive
same,Potency,N140,inactive
same,Potency,PC49,inactive
CCCCC(=O)OCC(=O)[C@]1(O)Cc2c(O)c3c(c(O)c2[C@H](OC2CC(NC(=O)C(F)(F)F)C(O)C(C)O2)C1)C(=O)c1c(OC)cccc1C3=O (stereo partly drawn),Potency,[1],inactive
same,Potency,[2],inactive
same,Potency,[3],2510 nM (active)
same,Potency,[4]; parasite line A,2240 nM (active)
same,Potency,[4]; parasite line B,2510 nM (active)
same,Potency,AA1029,2000 nM (active)
same,Potency,CP185,2240 nM (active)
same,Potency,CP192,2390 nM (active)
same,Potency,CP211,1690 nM (active)
same,Potency,CP238,2510 nM (active)
same,Potency,CP262,1900 nM (active)
same,Potency,CP269,1690 nM (active)
same,Potency,CP286,1580 nM (active)
same,Potency,CP315,1690 nM (active)
same,Potency,CP329,3790 nM (active)
same,Potency,Dd2,2240 nM (active)
same,Potency,ECU,2510 nM (active)
same,Potency,FAB9,11200 nM (active)
same,Potency,N140,2000 nM (active)
Cc1ccccc1N1C(=O)c2cc(N)ccc2N/C1=C\F,Potency,[1],inactive
same,Potency,[2],inactive
same,"activity, negative = inhibition",[4]; parasite line A,-6.61%
same,"activity, negative = inhibition",[4]; parasite line B,-18.2%
same,Potency,AA1029,inactive
same,Potency,CP185,inactive
same,Potency,CP192,inactive
same,Potency,CP211,inactive
same,Potency,CP238,inactive
same,Potency,CP262,inactive
same,Potency,CP269,inactive
same,Potency,CP286,inactive
same,Potency,CP315,inactive
same,Potency,CP329,inactive
same,Potency,Dd2,inactive
same,Potency,ECU,inactive
same,Potency,FAB9,inactive
same,Potency,JCK,inactive
same,Potency,N140,inactive
same,Potency,PC49,inactive
Cc1ccc(Nc2ncccc2C(=O)O)cc1C,Potency,[1],inactive
same,Potency,[2],11400 nM (active)
same,Potency,[3],inactive
same,"activity, negative = inhibition",[4]; parasite line A,6.4%
same,"activity, negative = inhibition",[4]; parasite line B,7.72%
same,Potency,AA1029,inactive
same,Potency,CP185,inactive
same,Potency,CP192,inactive
same,Potency,CP211,inactive
same,Potency,CP238,inactive
same,Potency,CP262,inactive
same,Potency,CP269,inactive
same,Potency,CP286,inactive
same,Potency,CP315,inactive
same,Potency,CP329,inactive
same,Potency,Dd2,inactive
same,Potency,ECU,inactive
same,Potency,FAB9,inactive
same,Potency,JCK,inactive
same,Potency,N140,inactive
same,Potency,PC49,inactive
NC(=O)OC[C@@H]1[C@H](NC(=O)/C(=N/OCC(=O)O)c2csc(N)n2)C(=O)N1S(=O)(=O)O,Potency,[1],inactive
same,Potency,[2],inactive
same,Potency,[3],inactive
same,"activity, negative = inhibition",[4]; parasite line A,-1.72%
same,"activity, negative = inhibition",[4]; parasite line B,1.04%
same,Potency,AA1029,inactive
same,Potency,CP185,inactive
same,Potency,CP192,inactive
same,Potency,CP211,inactive
same,Potency,CP238,inactive
same,Potency,CP262,inactive
same,Potency,CP269,inactive
same,Potency,CP286,inactive
same,Potency,CP315,inactive
same,Potency,CP329,inactive
same,Potency,Dd2,inactive
same,Potency,ECU,inactive
same,Potency,FAB9,100 nM (active)
same,Potency,N140,inactive
same,Potency,PC49,inactive
CCCC(=O)O[C@]1(C(=O)COC(C)=O)CC[C@H]2C3C[C@H](F)C4=CC(=O)C=CC4(C)[C@@]3(F)[C@@H](O)CC21C (stereo partly drawn),Potency,[1],inactive
same,Potency,[2],inactive
same,"activity, negative = inhibition",[4]; parasite line A,-8.4%
same,"activity, negative = inhibition",[4]; parasite line B,-24.8%
same,Potency,AA1029,inactive
same,Potency,CP185,inactive
same,Potency,CP192,inactive
same,Potency,CP211,inactive
same,Potency,CP238,inactive
same,Potency,CP262,inactive
same,Potency,CP269,inactive
same,Potency,CP286,inactive
same,Potency,CP315,inactive
same,Potency,CP329,inactive
same,Potency,Dd2,inactive
same,Potency,ECU,inactive
same,Potency,FAB9,inactive
same,Potency,JCK,inactive
same,Potency,N140,inactive
same,Potency,PC49,inactive
CC1C(=O)C(=O)C=CN1C (stereo not drawn),Potency,[1],inactive
same,Potency,[2],inactive
same,"activity, negative = inhibition",[4]; parasite line A,3.53%
same,"activity, negative = inhibition",[4]; parasite line B,9.14%
same,Potency,AA1029,inactive
same,Potency,CP185,inactive
same,Potency,CP192,inactive
same,Potency,CP211,inactive
same,Potency,CP238,inactive
same,Potency,CP262,inactive
same,Potency,CP269,inactive
same,Potency,CP286,inactive
same,Potency,CP315,inactive
same,Potency,CP329,inactive
same,Potency,Dd2,inactive
same,Potency,ECU,inactive
same,Potency,FAB9,inactive
same,Potency,JCK,inactive
same,Potency,N140,inactive
same,Potency,PC49,inactive
CN(C)CC/C=C1\c2ccccc2COc2ccc(CC(=O)O)cc21,Potency,[1],inactive
same,Potency,[2],inactive
same,Potency,[3],inactive
same,"activity, negative = inhibition",[4]; parasite line A,1.27%
same,"activity, negative = inhibition",[4]; parasite line B,-5.49%
same,Potency,AA1029,inactive
same,Potency,CP185,inactive
same,Potency,CP192,inactive
same,Potency,CP211,inactive
same,Potency,CP238,inactive
same,Potency,CP262,inactive
same,Potency,CP269,inactive
same,Potency,CP286,inactive
same,Potency,CP315,inactive
same,Potency,CP329,inactive
same,Potency,Dd2,inactive
same,Potency,ECU,inactive
same,Potency,FAB9,inactive
same,Potency,JCK,inactive
same,Potency,N140,inactive
same,Potency,PC49,inactive
OCC1OC(O)C(O)C(O)C1O (stereo not drawn),Potency,[1],inactive
same,Potency,[2],inactive
same,Potency,[3],inactive
same,"activity, negative = inhibition",[4]; parasite line A,-3.4%
same,"activity, negative = inhibition",[4]; parasite line B,8.64%
same,Potency,AA1029,inactive
same,Potency,CP185,inactive
same,Potency,CP192,inactive
same,Potency,CP211,inactive
same,Potency,CP238,inactive
same,Potency,CP262,inactive
same,Potency,CP286,inactive
same,Potency,CP315,inactive
same,Potency,CP329,inactive
same,Potency,Dd2,inactive
same,Potency,ECU,inactive
same,Potency,FAB9,inactive
same,Potency,JCK,inactive
same,Potency,N140,inactive
same,Potency,PC49,inactive
